Results published in PubChem BioAssay AID1053173 (Broad Institute, 2014).
The whole screen tested about 1,500 compounds, of which about 390 (26%) were called active. How the calls were made is not given here. A selection follows. Measured potencies and affinities stand elsewhere.

What follows are compounds tested against Histone-lysine N-methyltransferase NSD2 (Homo sapiens) (UniProt O96028) (assay: blockers of NSD2 H4 peptide methylation – biochemical, AlphaScreen, cherry-picked samples, dose response (AID 1053173)). Details: 120 min; series mostly up to 10 µM.
Sequence of Histone-lysine N-methyltransferase NSD2 (Homo sapiens) (O96028 whole entry, looked up): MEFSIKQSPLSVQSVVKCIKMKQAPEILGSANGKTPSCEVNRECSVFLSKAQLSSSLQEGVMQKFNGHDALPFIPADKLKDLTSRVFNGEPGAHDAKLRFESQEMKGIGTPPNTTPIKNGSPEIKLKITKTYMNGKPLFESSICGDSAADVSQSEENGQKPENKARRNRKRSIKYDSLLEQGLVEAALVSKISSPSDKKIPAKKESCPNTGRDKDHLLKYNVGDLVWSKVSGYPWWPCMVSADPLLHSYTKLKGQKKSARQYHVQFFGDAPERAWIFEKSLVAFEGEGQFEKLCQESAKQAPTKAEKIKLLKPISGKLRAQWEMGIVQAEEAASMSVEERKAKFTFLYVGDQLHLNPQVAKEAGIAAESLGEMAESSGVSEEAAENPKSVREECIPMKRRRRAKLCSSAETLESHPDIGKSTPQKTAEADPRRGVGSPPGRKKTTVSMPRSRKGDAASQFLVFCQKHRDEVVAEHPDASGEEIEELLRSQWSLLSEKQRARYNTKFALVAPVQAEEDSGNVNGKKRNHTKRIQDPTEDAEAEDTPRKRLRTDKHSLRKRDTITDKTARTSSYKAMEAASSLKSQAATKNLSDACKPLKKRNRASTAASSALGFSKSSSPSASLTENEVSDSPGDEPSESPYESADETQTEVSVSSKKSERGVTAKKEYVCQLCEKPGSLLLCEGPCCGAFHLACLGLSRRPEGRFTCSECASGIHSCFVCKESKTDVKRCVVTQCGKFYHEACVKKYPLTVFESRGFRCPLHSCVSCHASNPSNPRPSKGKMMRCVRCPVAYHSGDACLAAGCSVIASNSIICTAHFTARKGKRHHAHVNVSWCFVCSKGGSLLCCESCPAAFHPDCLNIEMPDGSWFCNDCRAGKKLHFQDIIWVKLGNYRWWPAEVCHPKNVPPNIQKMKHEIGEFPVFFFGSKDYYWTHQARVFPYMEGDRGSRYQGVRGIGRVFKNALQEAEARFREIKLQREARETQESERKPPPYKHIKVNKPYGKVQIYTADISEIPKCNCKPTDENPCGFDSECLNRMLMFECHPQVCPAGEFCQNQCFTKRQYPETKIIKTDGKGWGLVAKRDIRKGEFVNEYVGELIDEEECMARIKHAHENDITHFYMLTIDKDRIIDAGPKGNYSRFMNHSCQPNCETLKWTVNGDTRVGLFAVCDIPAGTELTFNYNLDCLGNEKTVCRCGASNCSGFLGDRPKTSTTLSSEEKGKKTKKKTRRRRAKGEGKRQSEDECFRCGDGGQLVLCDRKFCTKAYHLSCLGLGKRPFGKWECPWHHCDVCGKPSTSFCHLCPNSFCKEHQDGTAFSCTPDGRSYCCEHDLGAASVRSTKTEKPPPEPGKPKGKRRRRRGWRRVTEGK

outcome, inactive:
N=c1c(C(=O)NCc2ccco2)cc2c(=O)n3ccccc3nc2n1C1CCCC1
COc1cccc(CN2CCC(Oc3ccc(C(=O)N4CCCCC4)cc3)CC2)c1O
Cc1ccc(NC(=O)CN(C)CCOc2ccccc2)c([N+](=O)[O-])c1
CN1CCN(/N=C/c2nc(-c3ccccc3Cl)n3ccccc23)CC1
Cn1c(SCc2ccccc2C#N)nc2ccccc2c1=O
COc1cn(-c2ccccc2)nc1C(=O)NCc1ccccc1
C=CCSc1nnc(-c2ccc(Cl)cc2Cl)o1
CCOC(=O)C1=CN(c2cccc(F)c2)C=C(C(=O)OCC)C1c1cc(OC)c(O)c([N+](=O)[O-])c1
CCC1CC(CSc2ncn[nH]2)OC1=O (stereo not drawn)
COc1ccccc1CNC(=O)C(NC(=O)Nc1ccccc1)C(C)C (stereo not drawn)
CC(C)(C)/C=N/NC(=O)CNC(=O)c1ccc2c(c1)OCCO2
CS(=O)(=O)N(CC(=O)NCc1ccco1)c1ccc2c(c1)OCO2
COc1cc(NC(=O)COC(=O)CNC(=O)c2ccc(C)cc2)c(C)cc1[N+](=O)[O-]
Cc1ccc(NC(=S)Nc2cccc3cnccc23)cc1
CCc1ccc(NC(=S)Nc2cccc3cnccc23)cc1
Fc1ccc(NC(=S)Nc2ccc3nccnc3c2)cc1
S=C(Nc1ccc2nsnc2c1)N1CCCC1
CCOc1ccc(NC(=S)N2CCC(NC(=O)C3CCCCC3)CC2)cc1
COc1cc(/C=N/N2CCN(C3c4ccccc4-c4ccccc43)CC2)cc(OC)c1OC
Cc1ccc(CSc2nc3c(c(=O)[nH]2)C(c2ccncc2)C2=C(CCCC2=O)N3)cc1 (stereo not drawn)
CC(=O)c1cccc(NC(=O)c2csc(-n3nc(C)cc3C(F)(F)F)n2)c1
CCCC(C(=O)NC(C)(C)C)N(CC1CCCO1)C(=O)CNS(=O)(=O)c1ccc(F)cc1 (stereo not drawn)
CC(=O)Nc1ccc(SCCC2CCCCN2C)cc1 (stereo not drawn)
CCOc1ccc(-n2cnc3sc4c(c3c2=O)CCCC4)cc1
C[N+](C)(C)CCC(=O)N1C/C(=C/c2ccccc2)C(=O)/C(=C\c2ccccc2)C1
O=C(CN1C(=O)c2ccc([N+](=O)[O-])cc2C1=O)Nc1nnc(C2CC2)s1
Cc1ccc(NC(=O)c2cc([N+](=O)[O-])ccc2NCc2cccnc2)cc1Cl
CC(=O)N1CCc2cc(Br)cc(S(=O)(=O)NCCCN(C)Cc3ccccc3)c21
CN1CCC(=NNC(=O)c2cn(-c3ccccc3)nc2-c2ccccc2)CC1
Cc1ccccc1-c1noc(C23CC4CC(CC(C4)C2)C3)n1
CCOC(=O)C1CCCN(C(=O)c2ccc(OC(C)=O)cc2)C1 (stereo not drawn)
Cc1nnc(Sc2cc(NCCO)c([N+](=O)[O-])c3nonc23)s1
CC(C)CNC(=O)c1cnn2c(C(F)(F)F)cc(C(F)(F)F)nc12
Nc1c(Br)cc(Br)c2c1[nH]c(=O)c1ccccc12
CCOc1cc(N2CCOCC2)c(OCC)cc1NC(=O)c1cnccn1
COc1cc(/C=N/n2c(C)nnc2C)cc(OC)c1OC
O=C(c1ccccc1OCc1ccccc1Br)N1CCN(c2ncccn2)CC1
CSc1nnc(-c2ccco2)c(-c2ccco2)n1
N#Cc1ccc(-c2ccco2)nc1SCc1ccccc1
CCOC(=O)CC(NS(=O)(=O)c1ccc2[nH]cc(C(=O)O)c(=O)c2c1)c1ccc(OCC)c(OC)c1 (stereo not drawn)
O=C(/C=C/c1ccc(OCCCF)cc1)N1CCN(Cc2ccccc2)CC1
CN1C(=O)C(=O)/C(=C(/O)c2ccccc2)C1c1ccccc1 (stereo not drawn)
CCn1c(SC(=O)NC2CCCCC2)nnc1-c1cccs1
Cc1cc(C)c(NC(=O)C2CC(=O)N(c3ccc4c(c3)OCCO4)C2)c(C)c1 (stereo not drawn)
Cc1cc(C)nc(N2CCC(C(=O)N(C)CCc3ccccc3)CC2)n1
C/[N+]([O-])=C1\Cc2ccccc2C1=O
O=C(CN(C(=O)c1csnn1)c1cccc2ccccc12)NCc1ccccc1
Cc1cc(C(=O)COC(=O)c2n[nH]c3ccccc23)c(C)n1C
O=C(NCCCn1ccnc1)C1CCN(S(=O)(=O)c2ccc(F)cc2)CC1
CC(=O)Nc1ccc(S(=O)(=O)NCCSCc2ccc(Cl)cc2Cl)cc1
CC(C)NCC#CCOc1ccc(Cl)cc1
COC(=O)c1ccc(-n2nnnc2SCC(=O)NCc2cccc(C(=O)O)c2)cc1
O=C(NCc1ccco1)c1scc2c1OCCO2
CC(C)(C)NC(=O)C(c1ccco1)N(C(=O)Cn1nnc(-c2ccc(F)cc2)n1)c1ccccc1F (stereo not drawn)
Cc1cc(=O)oc(C)c1C(=O)OCC(=O)c1ccccc1
O=C(c1ccccc1)c1cc2ccccc2oc1=O
COc1ccc(N2CCOCC2)c(NC(=O)c2ccc3c(c2)OCO3)c1
CCC1Cc2c(nc(N)c3c(N)nc(N4CCOCC4)c(C#N)c23)O1 (stereo not drawn)
CCOc1cc2c(C#N)c(N3CCOCC3)nc(N)c2c(N)n1
CC(C)n1c(NCc2nc3ccccc3n2C)nc2ccccc21
CCc1ccc(N2C(=O)C3C(C2=O)N2CCCN2C3c2ccccc2)cc1 (stereo not drawn)
COc1cc(/C=C2\C(=O)ON=C2c2ccccc2)cc(Cl)c1O
COc1ccc(CNC(=O)CCCN2C(=O)NC3(CCCC3)C2=O)cc1
O=C1C(=Cc2ccco2)CCC1=Cc1ccco1
COc1ccc(NC(=O)Cn2nnc(C(=O)NCCc3ccc(OC)c(OC)c3)c2N)cc1
Cc1ccc(S(=O)(=O)N2CCCCC2CCNC(=O)C(=O)Nc2ccccc2F)cc1 (stereo not drawn)
CC(=O)N(C)c1ccc(N=Nc2c(C)[nH]n(C(N)=S)c2=O)cc1
NS(=O)(=O)c1ccc(N/N=C/c2ccncc2)cc1
COC(=O)[C@H](Cc1ccccc1)NC(=O)Nc1ccc(S(N)(=O)=O)cc1
CCCCNC1=CC(=O)C(=O)c2ccccc21
O=C(CSc1nc(SCC(=O)NCc2ccccc2)n(-c2ccccc2)n1)NCc1ccccc1
COc1ccc(C(=O)Nc2c3c(nn2-c2ccc(Cl)cc2)CS(=O)(=O)C3)cc1
CC(=O)N1C2CCCCC2S[C@H]2CCCCC21 (stereo partly drawn)
O=C(NCc1ccco1)Nc1cccc([N+](=O)[O-])c1
CCCCc1nc2cc(C(=O)N3CCC(O)CC3)ccc2o1
O=C(NC(c1ccc(Cl)cc1)c1cc(Cl)c2cccnc2c1O)c1cccnc1 (stereo not drawn)
Cn1c(=O)c(-c2ccccc2)nc2ccccc21
CCCn1c(C)nc2c(c1=O)c1nc3ccccc3nc1n2-c1ccccc1
CC(=O)Nc1ccc(N(C(=O)CNC(=O)c2ccco2)C(C(=O)NCC2CCCO2)c2ccccc2)cc1 (stereo not drawn)
CCN(CC)S(=O)(=O)c1cccc(-c2nnc(SCCCC(=O)c3ccc(F)cc3)o2)c1
Cc1[nH]n(-c2ccccc2)c(=O)c1N=Nc1ccccc1C(=O)N1CCCCC1
CC1(C)Cc2c(c(-c3ccco3)[nH]c(=O)c2C#N)CS1
CCc1ccc(-c2cc(C)no2)cc1S(=O)(=O)N1CCN(c2ccc(F)cc2)CC1
COc1ccc(NC(=O)CC2C(=O)NCCN2C(=O)c2ccc(N(C)C)cc2)cc1 (stereo not drawn)
Cc1cc(NC(=O)CSc2nc3ccccc3cc2C#N)no1
O=C(Nc1ccc(O)cc1)C1CC=CCC1 (stereo not drawn)
CC1CN(Cc2nc3c(c(=O)n(C)c(=O)n3C)n2CCCc2ccccc2)CC(C)O1 (stereo not drawn)
O=C(OCc1cccc2ccccc12)C1CC(=O)N(c2ccccc2)C1 (stereo not drawn)
COc1cccc2c1N1C(=O)c3c(C(=O)O)cccc3C1CC2(C)C (stereo not drawn)
COc1ccc(C2C(C(=O)c3ccco3)=C(O)C(=O)N2CC2CCCO2)cc1OC (stereo not drawn)
CCOC(=O)c1c(NC(=O)COC)sc2c1CCCC2
CCN(C(=S)Nc1ccc(C(C)=O)cc1)C1CCCCC1
CC1CN(Cc2cc(=O)n3ccsc3n2)CC(C)O1 (stereo not drawn)
COCCn1c(N)c(N(Cc2ccccc2)C(=O)c2cc(=O)[nH]c3ccccc23)c(=O)[nH]c1=O
CC(C)CN(C(=O)COC(=O)c1ccc([N+](=O)[O-])s1)c1c(N)n(Cc2ccccc2)c(=O)[nH]c1=O
CCn1c(SCC(=O)N2CCCCC2)nc2c1c(=O)n(C)c(=O)n2C
CCOC(=O)C1=C(C)N(C)C(=S)NC1c1ccccc1Cl (stereo not drawn)
COc1cc(/C=C2\SC(N)=NC2=O)cc(Cl)c1O
O=C(CCc1nnc(-c2ccccc2)o1)NCc1cc(F)ccc1F
CCNC(=O)C1CCCN(C(=O)c2ccccc2OC(F)(F)F)CC1 (stereo not drawn)
COc1ccc(NS(=O)(=O)c2cc(NC(=O)COc3ccccc3)ccc2N2CCOCC2)cc1
Cc1ccccc1N1CC(C(=O)Nc2ccc(S(=O)(=O)N3CCOCC3)cc2)CC1=O (stereo not drawn)
O=C(CN1CCOCCOCCN(CC(=O)Nc2ccccc2)CCOCC1)Nc1ccccc1
Cc1ccc(S(=O)(=O)c2ccc(Cl)cc2)cc1S(=O)(=O)N1CCOCC1
Cc1ccc(/C=N/NC(=O)c2cc3ccccc3cc2O)o1
CCN(Cc1ccccc1)Cc1c(C)[nH]c2c(C)c(C)ccc2c1=O
CCCc1cc(=O)n(-c2nc3ccccc3s2)[nH]1
CC1(C)Cc2c(c(-c3ccco3)[nH]c(=O)c2C#N)CO1
